# NRP1-CendR mod – alters CendR peptide binding to human NRP-1 | O14786 | FAM-RPARPAR peptide binding to NRP-1, fluorescence polarization | inhibition, % at 25 µM | 360,000 compounds, 0.85% hits | AID 602438;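 active = inhibition or corrected inhibition above about 18%, plus a signal ratio from 0.5 to 1.5, limit read from the data, passing the limit was not always enough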
# Target sequence (O14786 whole entry, looked up): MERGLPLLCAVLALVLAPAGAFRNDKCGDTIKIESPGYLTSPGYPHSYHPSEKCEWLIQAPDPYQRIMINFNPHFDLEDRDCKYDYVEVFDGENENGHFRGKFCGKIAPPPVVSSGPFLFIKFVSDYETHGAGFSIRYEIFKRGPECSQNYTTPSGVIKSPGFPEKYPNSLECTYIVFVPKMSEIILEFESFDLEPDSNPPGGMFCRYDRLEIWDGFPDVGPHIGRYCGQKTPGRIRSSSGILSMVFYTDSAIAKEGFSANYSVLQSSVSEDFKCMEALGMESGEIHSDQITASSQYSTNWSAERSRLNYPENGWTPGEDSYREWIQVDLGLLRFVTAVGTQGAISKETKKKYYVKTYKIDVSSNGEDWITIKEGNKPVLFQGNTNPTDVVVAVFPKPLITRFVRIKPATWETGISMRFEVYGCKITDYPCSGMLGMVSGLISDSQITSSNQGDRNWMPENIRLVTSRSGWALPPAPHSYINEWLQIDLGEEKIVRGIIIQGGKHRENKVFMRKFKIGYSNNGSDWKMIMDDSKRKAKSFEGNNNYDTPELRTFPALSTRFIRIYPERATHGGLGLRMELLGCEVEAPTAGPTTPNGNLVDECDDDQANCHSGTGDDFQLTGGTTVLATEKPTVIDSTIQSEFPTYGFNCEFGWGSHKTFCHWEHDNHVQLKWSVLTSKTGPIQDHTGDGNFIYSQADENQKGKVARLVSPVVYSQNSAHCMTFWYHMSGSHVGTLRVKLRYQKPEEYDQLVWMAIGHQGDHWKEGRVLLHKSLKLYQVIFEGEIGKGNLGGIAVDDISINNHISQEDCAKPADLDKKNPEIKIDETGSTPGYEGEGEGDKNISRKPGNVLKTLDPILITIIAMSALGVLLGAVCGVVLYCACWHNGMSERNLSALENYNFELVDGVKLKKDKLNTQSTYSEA
# Glyco luc inh – blocks N-linked glycosylation in D54 reporter cells. D54 ERlucT glycosylation luciferase reporter, 24 h; percent of 100 nM tunicamycin response. reporter increase, % at 12.5 µM. 360,000 compounds, 0.23% hits;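 active = mean luciferase reporter signal, scaled so untreated is 0 and the glycosylation-blocking control 100, at or above a set limit in every replicate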;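 also: luciferase carries N-glycosylation sites so blocking glycosylation raises the light; 0% = median of neutral control wells and 100% = median of 100 nM tunicamycin wells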
# RAD52 anneal inh – blocks human RAD52 DNA annealing; inhibition, % at 18.7 µM; AID 651710; 360,000 compounds, 0.46% hits; recombinant RAD52 DNA annealing, FRET fluorescence;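 active = every replicate showing at least 50% inhibition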
# RAD54 branch – RAD54 (human) branch migration inhibition; inhibition, % at 10.4 µM; RAD54 Holliday junction branch migration, FAM/BHQ fluorescence; 360,000 compounds, 0.14% hits; AID 602329;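 active = mean normalized replicate activity at least 40 and at least half of replicates scoring 40 or more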;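 also: 0% = median of neutral control wells and 100% = median of positive control wells; inhibitors cause a drop in the FAM fluorescence signal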
# DNA FID counter – counter-screen for HCV NS3 helicase inhibitors: DNA intercalator displacement; DNA fluorescent intercalator displacement, fluorescence; inhibition, % at 7.9 µM; 290,000 compounds, 0.17% hits; in the data active = inhibition above about 37%;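 also: 0% = vehicle and 100% = reference compound; higher means more ethidium bromide displaced from hairpin DNA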
# miR-122 sensor – miR-122 inhibition in Huh7 cells | activation (reporter increase), % at 12.5 µM | 340,000 compounds, 0.3% hits | Huh7 miR-122 Renilla luciferase sensor, 48 h; neutral wells = 0, positive control = 100 | AID 602342;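 active = mean replicate activation score at least 90 and every replicate individually at or above 90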;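 also: higher luciferase means less miR-122 activity so hits act as miR-122 inhibitors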
# An asterisk follows results filed as active; ? = inconclusive; · = no result shown; [ ] = remark or other dose. Hits are enriched below; roughly 1.5% of the tested compounds scored in any of these assays.
SMILES,NRP1-CendR mod,Glyco luc inh,RAD52 anneal inh,RAD54 branch,DNA FID counter,miR-122 sensor
COC(=O)C[C@H]1c2cc(F)cc(F)c2S(=O)(=O)N1C1CCN(Cc2ccccc2)CC1,26.8*,-0.7,-10.0,1.1,·,-0.6
O=C(CSc1ccccn1)N/N=C/c1ccccc1[N+](=O)[O-],-12.3,1.3,·,·,0.3,·
CCN(C(=O)COC(=O)c1cnccn1)c1cccc2ccccc12,-4.4,1.7,-6.1,-6.3,·,-0.1
COc1ccc2c3c([nH]c2c1)[C@H](CO)N(C(=O)NC(C)C)CC31CN(C(=O)c2cnccn2)C1,·,·,2.6,·,·,·
Cc1ccc(SCC(=O)OCC(=O)N(CC(C)C)C2CCS(=O)(=O)C2)cc1C (configuration not stated),11.0,4.9,-13.8,-12.5,·,-11.5
CC=Cc1ccc2n(c1=O)C[C@H]1[C@H](CO)[C@@H](C(=O)NCC3CC3)N(Cc3ccncc3)[C@@H]21 (mixture of isomers),·,·,-60.8,-5.3,·,-3.7[16.7 µM]
CCCCNC(=S)N1CCn2cccc2C1c1ccccc1 (configuration not stated),27.1*,-1.8,-88.1,-6.0,2.3,1.4
CCCn1c(/C=C/c2ccccc2)nc2ccccc21,-11.7,-8.7,·,3.4,-12.7,·
COc1ccc(C(=O)c2c(N)sc3c2CCN(C)C3)cc1,142.8,-1.9,-68.4,-21.9,0.3,-4.0
CN1C(=O)c2cc(NC(=O)NCc3ccccc3)ccc2OC[C@@H]2O[C@@H](CC(=O)NCC3CCCCC3)CC[C@@H]21,·,·,6.1,-3.9,·,120.0*[16.7 µM]
CC(C(=O)NN=C(c1ccccc1)c1ccccc1)N1CCOCC1 (configuration not stated),26.5*,-0.2,-8.6,·,-26.3,·
COc1ccccc1OCC(=O)NCC(c1cccs1)N1CCOCC1 (configuration not stated),24.9*,0.2,0.3,1.3,-20.2,·
Cc1ccc(NS(=O)(=O)c2cc(Br)cnc2N)cc1C,1.2,-0.8,-3.4,-3.1,-12.6,144.2*
COc1cc(N)c2ncccc2c1OC,-0.1,3.3,4.6,-6.5,·,-6.8
O=C(COc1ccc2ccccc2c1)N/N=C/c1ccccn1,37.1*,3.0,-14.2,-1.6,-18.1,7.2
O=C(c1cccnc1)N1C[C@@H]2N[C@H](C1)C2c1ccc(-c2cccnc2)cc1 (some centres not stated),·,·,-0.4,·,·,·
C[C@@H]1CN([C@H](C)CO)C(=O)c2cc(N(C)C)ccc2O[C@@H](C)CCCCO[C@@H]1CN(C)S(C)(=O)=O,·,·,-32.5,6.5,·,2.8[16.7 µM]
COc1cccc(C2c3[nH]c4ccccc4c3C[C@H]3C(=O)N(c4ccccc4C(=O)NCCCN4CCOCC4)C(=O)N23)c1 (some centres not stated),8.1,1.3,15.1,-5.9,44.7*,-8.2
O=c1cc(CO)oc(C(Nc2ccccn2)c2ccccc2Cl)c1O (configuration not stated),25.8*,-1.4,-16.8,·,-34.7,·
C[C@H](CO)N1C[C@H](C)[C@@H](CN(C)Cc2ccc(C(=O)O)cc2)OCCCC[C@H](C)Oc2ccc(NS(=O)(=O)c3ccc(F)cc3)cc2C1=O,·,·,4.6,-4.8,·,3.6[16.7 µM]
COc1cccc(C=Cc2nccc3ccccc23)c1OC,25.4*,-5.6,-17.4,5.0,·,25.8
Oc1ccc(/C=N/NC(=S)Nc2cccnc2)cc1,23.2*,-4.4,-13.1,·,-6.1,·
c1ccc2c(c1)OCC(c1nnc3n1-c1ccccc1SC3)O2 (configuration not stated),45.0*,-3.4,·,3.4,-20.7,3.0
CCS(=O)(=O)NCC[C@@H]1CC[C@@H](NC(=O)Cc2ccccn2)[C@@H](CO)O1,·,·,-74.7,-9.8,·,13.3[16.7 µM]
CCCC(=O)N1CCC2(CC1)CN(C(=O)Cc1ccccn1)[C@H](CO)c1[nH]c3cc(OC)ccc3c12,·,·,-3.4,·,·,·
SMILES,NRP1-CendR mod,Glyco luc inh,RAD52 anneal inh,RAD54 branch,DNA FID counter,miR-122 sensor
C[C@H](CO)N1C[C@H](C)[C@@H](CN(C)Cc2ccccc2)Oc2ccc(NC(=O)CCN3CCOCC3)cc2C1=O,·,·,-6.0,2.0,·,8.2[16.7 µM]
C[C@@H]1CN([C@@H](C)CO)C(=O)CCCn2nncc2CO[C@H]1CN(C)Cc1ccc(C(=O)O)cc1,·,·,-4.2,·,·,·
Cc1ccc(S(=O)(=O)N(C)C[C@@H]2Oc3ccc(NC(=O)Nc4ccc5c(c4)OCO5)cc3CC(=O)N([C@@H](C)CO)C[C@H]2C)cc1,·,·,22.4,-2.0,·,-5.9[16.7 µM]
Cc1ccc(CC(=O)N2CCN(S(=O)(=O)c3ccccc3)CC2)cc1C,-3.3,-2.4,-12.1,·,·,·
Nc1cccc2nc3ccccc3cc12,8.3,?,·,105.7*,45.1*,-50.8
CC(NC(=O)CCC(=O)NC(C)c1ccccc1)c1ccccc1 (configuration not stated),1.0,-0.2,-10.4,-6.2,-6.5,·
CCCC(=O)N1CCC2(CC1)CN(C(=O)C1CCCCC1)[C@H](CO)c1[nH]c3cc(OC)ccc3c12,·,·,-3.1,·,·,·
O=C(CSc1nc2nc(-c3cccs3)cc(C(F)(F)F)c2c(=O)[nH]1)C(F)(F)F,-1.9,36.6*,-6.1,-2.2,-0.7,-3.6
C[C@@H]1CN([C@H](C)CO)C(=O)c2cc(NC(=O)C3CCCCC3)ccc2O[C@@H]1CN(C)C(=O)Nc1ccccc1,·,·,23.7,-8.6,·,-7.0[16.7 µM]
O=C(NCCN1CCCCCC1)C1CCN(S(=O)(=O)N2CCOCC2)CC1,22.6*,0.1,·,1.0,9.3,-3.3
CN(C)c1ccc(N=Cc2nc(-c3ccccc3)oc2OC(=O)c2cccc(Cl)c2)cc1,28.3*,-8.0,·,·,-13.1,·
O=C1C(=O)c2cccnc2-c2ncccc21,26.6*,-18.0,41.9,·,·,·
COc1cc2c(cc1OC)C(=O)N1[C@H]3c4ccccc4OC[C@@H]3[C@H](c3ccccc3)[C@]1(C)C(=O)N2,-7.7,41.1*,-14.5,-0.5,·,·
CCN1C(=O)c2cccc3c(S(=O)(=O)NCCc4c[nH]c5ccccc45)ccc1c23,-0.9,1.3,·,-3.3,-11.7,497.5*
CCCCn1c(SCC(=O)Nc2cc(C)on2)nnc1-c1ccncc1,8.7,1.3,1.3,·,-18.9,-5.1
Cc1ccccc1NC(=O)Nc1ccc2c(c1)C(=O)N(C)[C@@H]1CC[C@@H](CC(=O)NCC3CC3)O[C@@H]1CO2,·,·,23.2,-7.6,·,-4.4[16.7 µM]
CNC(=O)C1CCC(=O)N1Cc1ccc(C)cc1 (configuration not stated),-6.7,1.8,·,2.3,-3.1,1.8
